# In PubChem BioAssay (NCATS):
# Inconclusive results are not listed. Calls of active or inactive are those of the source. Calls come from the whole dose curve; as a rule, active = well fitted inhibition curve with a large enough effect; inconclusive = small, poorly fitted or top-dose-only effect; inactive = flat fitted curve, though single readings scatter. Peptide text beside a SMILES is read from it.
# Tested on: CRL-7250
# Assay: qHTS assay to identify novel small-molecules to repurpose for Merkel cell carcinoma treatment (AID 1296009); note: nearly all actives have a fitted effect of over 60% in size
# Conditions: MCC and control cell lines, CellTiter-Glo viability, 72 h; at 44.8 µM (top of the series) unless noted
# Outline: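 Dose-response viability screen; 72 hr exposure at 37 degree celsius; CellTiter-Glo added, 10 min room temperature, luminescence read; RLUs scaled between no-cell and DMSO wells.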
row,Compound,outcome
1,Cc1c(C)c2c(c(C)c1O)CCC(C)(COc1ccc(CC3SC(=O)NC3=O)cc1)O2 (configuration not stated),inactive
2,O=C1CC(c2ccc(Cl)cc2)CC(=O)N1,inactive
3,Cn1nnc2c(C(N)=O)ncn2c1=O,inactive
4,CC1COc2c(N3CCN(C)CC3)c(F)cc3c(=O)c(C(=O)O)cn1c23 (configuration not stated),inactive
5,NCCCCCC(=O)O,inactive
6,C/C(=C(\CCO)SS/C(CCO)=C(\C)N(C=O)Cc1cnc(C)nc1N)N(C=O)Cc1cnc(C)nc1N,inactive
7,CS(=O)(=O)c1ccc([C@@H](O)[C@@H](CO)NC(=O)C(Cl)Cl)cc1,inactive
8,CO/N=C(/C(=O)N[C@@H]1C(=O)N2C(C(=O)OCOC(=O)C(C)(C)C)=C(C)CS[C@H]12)c1csc(N)n1,inactive
9,OC[C@H]1O[C@H](O[C@]2(CCl)O[C@H](CCl)[C@@H](O)[C@@H]2O)[C@H](O)[C@@H](O)[C@H]1Cl,inactive
10,Nc1cc(=O)[nH]c(N)n1,inactive
11,C[C@]12C=CC(=O)C=C1CC[C@@H]1[C@@H]2C(=O)C[C@@]2(C)[C@H]1CC[C@]2(O)C(=O)CO,inactive [at 17.4 µM]
12,CC1(C)O[C@H]2CC(=O)OC[C@]23[C@H]2CC[C@@]4(C)[C@H](c5ccoc5)OC(=O)[C@H]5O[C@]54[C@]2(C)C(=O)C[C@@H]13,inactive [at 17.4 µM]
13,O=C(NC(Cc1cc(=O)[nH]c2ccccc12)C(=O)O)c1ccc(Cl)cc1 (configuration not stated),inactive
14,CCC[C@@]1(CCc2ccccc2)CC(O)=C([C@H](CC)c2cccc(NS(=O)(=O)c3ccc(C(F)(F)F)cn3)c2)C(=O)O1,inactive
15,CC(C)NCC(O)c1ccc(NS(C)(=O)=O)cc1 (configuration not stated),inactive
16,N[C@@H](COP(=O)(O)O)C(=O)O,inactive [at 17.4 µM]
17,COc1cc(OC)c(C(=O)CCCN2CCCC2)c(OC)c1,inactive
18,NC(=O)NS(=O)(=O)c1ccc(Cl)cc1,inactive
19,NC(=O)NC1NC(=O)NC1=O (configuration not stated),inactive

row,Compound,outcome
1,O=C(N[C@H](CO)[C@H](O)c1ccc([N+](=O)[O-])cc1)C(Cl)Cl,inactive
2,Oc1ccc(Cl)c2cccnc12,inactive
3,CCCCOC(=O)c1ccc(N)cc1,inactive
4,O=S(=O)(O)CCS,inactive
5,CCN1CCCC1CNC(=O)c1cc(S(=O)(=O)CC)c(N)cc1OC (configuration not stated),inactive
6,O=C(CO)[C@@H](O)[C@H](O)[C@@H](O)CO,inactive
7,CC(C)(Oc1ccc(Cl)cc1)C(=O)O,inactive
8,C=CCc1ccc(O)c(OC)c1,inactive
9,CN(C)C(=O)COC(=O)Cc1ccc(OC(=O)c2ccc(N=C(N)N)cc2)cc1,inactive
10,CC(C)(Sc1cc(C(C)(C)C)c(O)c(C(C)(C)C)c1)Sc1cc(C(C)(C)C)c(O)c(C(C)(C)C)c1,inactive
11,COCCCOc1ccnc(CS(=O)c2nc3ccccc3[nH]2)c1C (configuration not stated),inactive
12,Cc1cc(OI)c(C(C)C)cc1-c1cc(C(C)C)c(OI)cc1C,inactive
13,COC(=O)[C@@H]1[C@H]2C[C@H]3c4[nH]c5ccccc5c4CCN3C[C@@H]2CC[C@@H]1O,inactive
14,Cc1c(NC(C)C)c(=O)n(-c2ccccc2)n1C,inactive
15,CCNC(=O)/C=C/c1cccc(Br)c1,inactive
16,O=P(O)(O)C(O)(Cn1ccnc1)P(=O)(O)O,inactive [at 17.4 µM]
17,Cc1ncc([N+](=O)[O-])n1CC(C)O (configuration not stated),inactive
18,CCNC(=O)[C@@H]1CCCN1C(=O)[C@H](CCCN=C(N)N)NC(=O)[C@H](CC(C)C)NC(=O)CNC(=O)[C@H](Cc1ccc(O)cc1)NC(=O)[C@H](CO)NC(=O)[C@H](Cc1c[nH]c2ccccc12)NC(=O)[C@H](Cc1cnc[nH]1)NC(=O)[C@@H]1CCC(=O)N1 (HELM PEPTIDE1{[Glp].H.W.S.Y.G.L.R.P.[CCN[*:1]]}$$$$V2.0),inactive
